According to PubChem BioAssay AID1159580 (chemical genetic matrix, 2015):
Several values for one entry are separate records, joined by “and”; a condition that tells them apart may be missing. Equal values may be shown once. Among all 5,500 compounds or so, about 2,000 (36%) were called active. Another 18% or so got no clear call; they are omitted. No stated cut-off is given here; in the data, active means normalized growth mostly below about 0.91 (no sharp cut-off); inconclusive means no clear call, values can overlap the other calls; inactive means mostly above about 0.92. Some of the results follow.

Assay: chemical genetic growth profiling, strain panel (AID 1159580);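 further: tested at 20 µM; growth read once vehicle control cultures reached saturation at 30 °C; 1 = growth at the plate median or of vehicle wells; lower values mean less growth of the strain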
Settings: S. cerevisiae deletion strains, growth OD

Measured: normalized growth

CC(=O)C1CC[C@H]2C3CC[C@H]4C[C@H](O)CC[C@]4(C)C3CC[C@]12C (some centres undefined)
inactive: locus YAL013W, strain DEP1, active compounds read low 1 | locus YAL021C, strain ccr4, active compounds read low 0.936 | locus YAL030W, strain snc1, active compounds read low 0.999 | locus YBL061C, strain skt5, active compounds read low 1.02 | locus YBR009C, strain hhf1, active compounds read low 1.02 | locus YBR021W, strain FUR4, active compounds read low 0.977 | locus YBR023C, strain chs3, active compounds read low 0.998 | locus YBR171W, strain sec66, active compounds read low 0.998 | locus YBR229C, strain ROT2, active compounds read low 0.995 | locus YBR231C, strain swc5, active compounds read low 1.01 | locus YBR279W, strain paf1, active compounds read low 0.987 | locus YCL011C, strain gbp2, active compounds read low 0.995 | locus YCL016C, strain dcc1, active compounds read low 0.964 | locus YCL029C, strain bik1, active compounds read low 0.998 | locus YCL069W, strain vba3, active compounds read low 1 | locus YCR088W, strain abp1, active compounds read low 1 | locus YDL005C, strain med2, active compounds read low 0.997 | locus YDL035C, strain GPR1, active compounds read low 0.999 | locus YDL040C, strain nat1, active compounds read low 1.01 | locus YDL074C, strain BRE1, active compounds read low 1.01 | locus YDL101C, strain DUN1, active compounds read low 0.982 | locus YDL134C, strain PPH21, active compounds read low 0.975 | locus YDL185W, strain tfp1, active compounds read low 0.989 | locus YDL192W, strain arf1, active compounds read low 1 | locus YDR001C, strain nth1, active compounds read low 1.01 | locus YDR069C, strain doa4, active compounds read low 1 | locus YDR101C, strain arx1, active compounds read low 1.01 | locus YDR159W, strain sac3, active compounds read low 1.03 | locus YDR162C, strain NBP2, active compounds read low 0.993 | locus YDR195W, strain ref2 1.02 | locus YDR297W, strain sur2, active compounds read low 1.02 | locus YDR318W, strain mcm21, active compounds read low 0.995 | locus YDR334W, strain swr1, active compounds read low 1.01 | locus YDR335W, strain msn5, active compounds read low 0.984 | locus YDR388W, active compounds read low 0.994 | locus YDR392W, strain spt3, active compounds read low 0.837 | locus YDR502C, strain sam2, active compounds read low 0.971 | locus YEL003W, strain gim4, active compounds read low 1 | locus YEL037C, strain rad23, active compounds read low 0.994 | locus YEL061C, strain CIN8 (second series), active compounds read low 1 | locus YEL061C, strain CIN8, active compounds read low 1.01 | locus YER015W, strain faa2, active compounds read low 1 | locus YER016W, strain bim1, active compounds read low 0.998 | locus YER110C, active compounds read low 0.981 | locus YER111C, strain swi4, active compounds read low 0.994 | locus YER155C, strain BEM2 (second series), active compounds read low 1.02 | locus YER155C, strain BEM2, active compounds read low 0.992 | locus YER167W, strain BCK2, active compounds read low 0.993 | locus YFR010W, strain ubp6, active compounds read low 0.999 | locus YGL078C, strain dbp3, active compounds read low 0.963 | locus YGL086W, strain mad1, active compounds read low 0.971 | locus YGL167C, strain pmr1, active compounds read low 1.01 | locus YGL173C, strain kem1, active compounds read low 0.99 | locus YGL227W, strain vid30, active compounds read low 1.01 | locus YGL240W, strain doc1, active compounds read low 1.01 | locus YGL248W, strain PDE1, active compounds read low 0.987 | locus YGL253W, strain hxk2, active compounds read low 0.983 | locus YGR078C, strain PAC10, active compounds read low 0.969 | locus YGR135W, strain pre9, active compounds read low 0.932 | locus YGR229C, strain SMI1, active compounds read low 1.05 | locus YGR252W, strain gcn5, active compounds read low 0.928 | locus YHR013C, strain ard1, active compounds read low 0.996 | locus YHR027C, strain rpn1, active compounds read low 0.999 | locus YHR030C, strain SLT2, active compounds read low 0.992 and 0.994 | locus YHR079C, strain IRE1 (second series), active compounds read low 1 | locus YHR079C, strain IRE1, active compounds read low 1 | locus YHR094C, strain hxt1, active compounds read low 0.992 | locus YHR129C, strain ARP1, active compounds read low 1 | locus YHR142W, strain chs7, active compounds read low 0.957 | locus YHR200W, strain rpn10, active compounds read low 0.984 | locus YIL066C, strain RNR3, active compounds read low 1.01 | locus YIL073C, strain SPO22, active compounds read low 0.962 | locus YIL125W, strain kgd1, active compounds read low 1 | locus YIR030C, strain dcg1, active compounds read low 0.998 | locus YJL092W, strain hpr5, active compounds read low 1 | locus YJL095W, strain BCK1 (second series), active compounds read low 1.01 | locus YJL095W, strain BCK1, active compounds read low 0.936 and 0.99 | locus YJL115W, strain asf1, active compounds read low 1 | locus YJL129C, strain trk1, active compounds read low 1.01 | locus YJL134W, strain LCB3, active compounds read low 1 | locus YJL154C, strain vps35, active compounds read low 1.01 | locus YJL164C, strain tpk1, active compounds read low 0.999 | locus YJL166W, strain qcr8, active compounds read low 1.01 | locus YJL168C, strain set2, active compounds read low 1 | locus YJL187C, strain SWE1 (second series), active compounds read low 0.962 | locus YJL187C, strain SWE1, active compounds read low 1.01 | locus YJR043C, strain POL32, active compounds read low 1.05 | locus YJR066W, strain TOR1, active compounds read low 0.924 | locus YKL009W, strain mrt4, active compounds read low 0.978 | locus YKL068W, active compounds read low 0.993 | locus YKL085W, strain MDH1 (second series), active compounds read low 1.01 | locus YKL085W, strain MDH1, active compounds read low 1.01 | locus YKL160W, strain elf1, active compounds read low 0.976 | locus YKL190W, strain CNB1, active compounds read low 1.01 | locus YKR001C, strain vps1, active compounds read low 1.02 | locus YKR026C, strain gcn3, active compounds read low 1 | locus YKR091W, strain srl3, active compounds read low 1.01 | locus YLL001W, strain dnm1, active compounds read low 1 | locus YLL026W, active compounds read low 1.02 | locus YLL041C, strain sdh2, active compounds read low 0.997 | locus YLR027C, strain aat2, active compounds read low 0.983 | locus YLR039C, strain RIC1, active compounds read low 0.797 | locus YLR058C, strain SHM2, active compounds read low 0.991 | locus YLR102C, strain apc9, active compounds read low 1 | locus YLR113W, strain HOG1, active compounds read low 1.01 | locus YLR221C, strain rsa3, active compounds read low 1.03 | locus YLR258W, strain gsy2, active compounds read low 0.964 | locus YLR268W, strain sec22, active compounds read low 0.977 | locus YLR320W, strain mms22, active compounds read low 0.98 | locus YLR330W, strain CHS5, active compounds read low 1 | locus YLR342W, strain FKS1 (second series), active compounds read low 0.997 | locus YLR342W, strain FKS1, active compounds read low 1.01 | locus YLR357W, strain rsc2, active compounds read low 0.994 | locus YLR370C, strain arc18, active compounds read low 0.999 | locus YLR371W, strain rom2, active compounds read low 1 | locus YLR384C, strain iki3, active compounds read low 0.977 | locus YLR418C, strain cdc73, active compounds read low 0.993 | locus YML016C, strain PPZ1, active compounds read low 0.994 | locus YML032C, strain rad52, active compounds read low 0.969 | locus YML120C, strain ndi1, active compounds read low 1.02 | locus YML124C, strain tub3, active compounds read low 0.996 | locus YMR058W, strain fet3, active compounds read low 1.01 | locus YMR078C, strain ctf18, active compounds read low 0.988 | locus YMR125W, strain sto1, active compounds read low 0.998 | locus YMR129W, active compounds read low 1 | locus YMR205C, strain PFK2, active compounds read low 1 | locus YMR223W, strain ubp8, active compounds read low 0.977 | locus YMR231W, strain pep5, active compounds read low 1.01 | locus YMR307W, strain GAS1, active compounds read low 1.11 | locus YNL067W, strain RPL9B, active compounds read low 0.967 | locus YNL071W, strain lat1, active compounds read low 0.995 | locus YNL128W, strain TEP1, active compounds read low 0.993 | locus YNL153C, strain GIM3, active compounds read low 0.985 | locus YNL183C, strain NPR1, active compounds read low 0.959 | locus YNL209W, strain ssb2, active compounds read low 0.987 | locus YNL233W, strain BNI4, active compounds read low 0.992 | locus YNL248C, strain rpa49, active compounds read low 0.939 | locus YNL250W, strain rad50, active compounds read low 0.946 | locus YNL271C, strain bni1, active compounds read low 0.986 | locus YNL298W, strain CLA4, active compounds read low 0.993 | locus YNL307C, strain MCK1, active compounds read low 1.01 | locus YNL322C, strain KRE1 (second series), active compounds read low 1.01 | locus YNR049C, strain mso1, active compounds read low 1.01 | locus YNR052C, strain pop2, active compounds read low 0.943 | locus YOL012C, strain htz1 0.983 | locus YOL147C, strain pex11, active compounds read low 0.994 | locus YOR001W, strain rrp6, active compounds read low 0.994 | locus YOR061W, strain CKA2, active compounds read low 1.01 | locus YOR069W, strain VPS5, active compounds read low 0.988 | locus YOR070C, strain gyp1, active compounds read low 0.991 | locus YOR080W, strain dia2, active compounds read low 1.01 | locus YOR083W, strain WHI5, active compounds read low 0.984 | locus YOR106W, strain vam3, active compounds read low 0.995 | locus YOR136W, strain idh2, active compounds read low 0.992 | locus YOR144C, strain elg1, active compounds read low 0.998 | locus YOR184W, strain ser1, active compounds read low 0.981 | locus YOR231W, strain MKK1, active compounds read low 0.996 | locus YOR265W, strain rbl2, active compounds read low 0.993 | locus YOR270C, strain vph1, active compounds read low 0.949 | locus YOR290C, strain snf2, active compounds read low 0.951 | locus YOR316C, strain cot1, active compounds read low 1 | locus YPL051W, strain arl3, active compounds read low 0.986 | locus YPL078C, strain atp4, active compounds read low 0.976 | locus YPL106C, strain sse1, active compounds read low 1.04 | locus YPL240C, strain hsp82, active compounds read low 1.02 | locus YPL256C, strain CLN2, active compounds read low 1.01 | locus YPR119W, strain clb2, active compounds read low 0.997 | locus YPR141C, strain kar3, active compounds read low 0.99 | locus YPR163C, strain tif3, active compounds read low 0.99 | locus YPR167C, strain met16, active compounds read low 0.995 | strain wtn01, active compounds read low 0.987
active: locus YAL026C, strain drs2, active compounds read low 0.849 | locus YDR137W, strain rgp1, active compounds read low 0.763 | locus YLR262C, strain YPT6 (second series), active compounds read low 0.778
